# Sampled rows, rich in hits. Any-hit rate of the full collection: about 19%.
# HT1080-NT tox: kills 2HG-producing HT-1080-NT fibrosarcoma cells; Potency, µM (series often up to 46.1 µM), for inactives: at the highest dose activity, negative = less viability, usual class: cytotoxic; 360,000 tested, 1.6% active; HT-1080-NT fibrosarcoma viability, CellTiter-Glo ATP luminescence, 48 h;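 also: NT is the 2HG producing partner of a matched IDH1 knockdown line; potency is read from the fitted curve at half-maximal effect; 0% = DMSO-treated cells and -100% = media-only wells without cells; nearly all actives have a fitted effect of over 55% in size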
#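 Viability of the 2HG-overproducing fibrosarcoma line after 48 hours of compound exposure at 37 degrees C was determined by luminescence with CellTiter-Glo, and concentration-effect curves were then fitted and categorized.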
# DT40 TDP1 CPT: DT40-hTDP1 cell growth loss with CPT. chicken DT40 Tdp1-/-;hTDP1 cells + 20 nM CPT, ATP luminescence, 48 h. Potency, µM (doses to about 46.2 µM), for inactives: top-dose activity change, negative = growth inhibition, actives largely listed as inhibitors. 420,000 tested, 12% active. AID 686979; also: potency is read from the fitted curve at half-maximal effect; nearly all actives have a fitted effect of over 55% in size
#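 Chicken DT40 Tdp1-/- cells stably complemented with human TDP1 were seeded at 400 cells/well in medium containing 20 nM camptothecin, exposed to pin-transferred compounds, and grown at 37 °C for at least 48 hr. Viability was read as ATP luminescence.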
# TDP1 cell noCPT: qHTS for Inhibitors of human tyrosyl-DNA phosphodiesterase 1 (TDP1): qHTS in cells in absence of CPT; DT40 Tdp1-/- hTDP1 cells, no CPT, ATP luminescence, 48 h; Potency, µM (titrated, usually from 46.2 µM), for the others: at the top dose activity change, negative = growth inhibition, most hits filed as inhibitors; 420,000 tested, 15% active; AID 686978, 2013; also: potency is read from the fitted curve at half-maximal effect; nearly all actives have a fitted effect of over 55% in size
#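 Chicken DT40 Tdp1-/- cells stably complemented with human TDP1 were seeded at 400 cells/well with DMSO in place of 20 nM camptothecin. After compound pinning, cells grew at least 48 hr at 37 °C; viability read by CellTiter-Glo luminescence.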
# HT1080 IDH1KD tx: toxicity to HT-1080 IDH1 knockdown cells (counter line). HT-1080 IDH1 knockdown viability, ATP luminescence, 48 h. Potency, µM (highest dose often 46.1 µM), for the others: at the top dose activity, negative = toxicity, hits mostly cytotoxic. 360,000 tested, 2% active;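 also: potency is read from the fitted curve at half-maximal effect; 0% = DMSO wells and -100% = cell-free medium wells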
#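 After a 2 h attachment period, IDH1KD HT-1080 cells took pin-transferred compound for 48 h at 37 °C; ATP-based luminescence after 10 min room-temperature reagent incubation reported viability.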
# IL1B secr inh: inhibitors of inflammasome signaling (IL-1 beta secretion) | 360,000 tested, 4.7% active | activity change, % at 57.5 µM | THP-1 LPS/ATP IL-1B secretion, AlphaLISA, 16 h; active compounds read low | AID 743279; in the data active = activity change below about -50%; inconclusive = mostly about -30% to -49%
#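 THP-1 cells pretreated 1 hr with compounds (up to 57.5 uM final), then stimulated with LPS (250 ng/mL final) plus ATP (1.25 mM final); secreted IL-1B measured by AlphaLISA after 16 hr, decreased signal indicating inhibition.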
# * = called active by the depositor; ? = inconclusive; . = not tested or not shown; [ ] = dose if it differs, or a comment. Unless noted, calls follow the shape of the dose curve; as a rule, active = well fitted curve in the direction sought with a large enough effect; inconclusive = small, poorly fitted or top-dose-only effect, or another doubt; inactive = no such curve, though single readings can be large; an effect the other way counts as inactive or inconclusive. Unless noted, % is scaled to controls: 0 for no effect and ±100 for the full control effect.
SMILES,HT1080-NT tox,DT40 TDP1 CPT,TDP1 cell noCPT,HT1080 IDH1KD tx,IL1B secr inh
COc1cccc(S(=O)(=O)Nc2ccc3c(c2)[C@@H]2C[C@H](CC(=O)NCCc4ccccc4)O[C@H](CO)[C@@H]2O3)c1,-6%,23µM*,16µM*,-4%,-13
Cc1onc(-c2ccccc2)c1C(=O)Nc1ccc(NC(=O)c2c(-c3ccccc3)noc2C)cc1,1%,-2%,-19%,4%,4
CCOc1ccc(CNC(=O)c2cccc(NC(=O)N3CCSc4ncccc43)c2)cc1,.,?,23µM*,.,.
COc1ccc(-c2cc(C(=O)Oc3cccc(C)c3)c3ccccc3n2)cc1,.,-14%,?,.,.
CC(=O)N(C)C1=C(N2CCOCC2)C(=O)c2ccccc2C1=O,1.6µM*,0.18µM*,0.16µM*,0.89µM*,-94*
CC1CN(C(=O)COC(=O)CSc2ccc(C(N)=O)cc2[N+](=O)[O-])CC(C)O1 (stereo not drawn),1%,-12%,-7%,17%,17
CN(C)C(=O)CSc1cccc2cccnc12,?,4.6µM*,4.6µM*,?,-8
Cc1ccc(N2C(=O)c3cccc4c(N5CCN(C)CC5)ccc(c34)C2=O)c2cccnc12,?,?,?,11µM*,35
CCOc1ccccc1NC(=O)CCNC(=O)N1CC(=O)Nc2ccccc21,8%,-7%,-9%,4%,14
CC(=O)c1c(O)c(C)c(O)c2c1OC1=CC(=O)/C(=C(/C)N)C(=O)C12C (stereo not drawn),-4%,15µM*,8.2µM*,?,1
CC(=O)N1CCN(C(c2ccccc2)c2nnnn2C(C)(C)C)CC1 (stereo not drawn),19%,5%,-14%,29%,60
Cc1ccc(NC(=O)Cn2c(=O)c(C)nc3ccccc32)cc1,-3%,-6%,-8%,-8%,31
CC(=O)c1ccc(OCCCC(=O)Nc2ccc(Cl)c(S(=O)(=O)N3CCOCC3)c2)cc1,-5%,16µM*,21µM*,-17%,29
Cc1cc(C)cc(NC(=O)CCS(=O)(=O)c2cccc3nsnc23)c1,.,-5%,9%,.,.
COc1ccc(CNc2nc(NCc3ccc(OC)cc3)c3[nH]cnc3n2)cc1,?,?,29µM*,?,10
CC(C)C[C@H]1CN=C(N(C)C)N1CC1CCCCCC1,-9%,13µM*,21µM*,-1%,-14
CC1(C(=O)NS(=O)(=O)c2ccc(C#N)cc2)CCN1C(=O)Cc1ccc(-c2ccccc2)cc1 (stereo not drawn),3%,1%,10%,10%,36
Cc1cc(C)c(NC(=O)Cn2nnc(C(=O)Nc3ccc(F)cc3F)c2N)c(C)c1,9%,-26%,11%,5%,9
CC(C)COc1ccc(-c2nn(-c3ccccc3)cc2/C=C2/SC(=S)N(CC(=O)O)C2=O)cc1,3%,?,9.2µM*,1%,-8
Cc1nc(Cl)cc(N/N=C/c2ccc(O)cc2)n1,-16%,3%,?,4%,5
O=C(/C=C/c1c(Cl)nc2ccccn12)N1CCCCC1,0%,-24%,?,16%,-7
COc1cccc(-c2nnc(SCc3ccc(C#N)cc3)n2Cc2ccco2)c1,-27%,?,23µM*,-19%,?
CCN(Cc1cc(=O)n2ccsc2n1)Cc1nc2cc(OC)c(OC)cc2c(=O)[nH]1,10%,7%,22%,1%,2
CCOC(=O)C1CCN(C(=O)c2ccccc2Oc2ccccc2)CC1,-3%,?,?,1%,25
CCc1cccc(NC(=O)COC(=O)CSc2ccc(C)cc2)c1,-1%,-14%,-29%,-5%,10
COc1ccc(NC(=O)CSc2c3c(nc4ccccc24)CCC3)c(OC)c1,?,?,21µM*,?,13
CC(C)(C)C(=O)CSc1nc2ccsc2c(=O)n1Cc1ccccc1Cl,.,21µM*,15µM*,.,.
